Data from the supplement of paper PMC12067093, “Discovery and optimisation of a covalent ligand for TRIM25 and its application to targeted protein ubiquitination” (Chemical Science, 2025).
Targets with the largest changes are over-represented here; the source holds about 21,000 in all.

Legend:
[1] = compound: CC1Cc2ccccc2N1C(=O)C1CCCN(C1)C(=O)CCl (mixture of isomers) [TRIM25 ligand 11 (diastereomer mixture)]; test: probe-labelled cysteine peptide fold change vs DMSO (competition) (log2 fold change); higher = less target engagement (more negative = stronger competition); conditions: THP-1, incubation time: 4 h
compound 10 = compound: Cc1cc(ccc1-c1ccccc1)C(=O)N1CCCN(CC1)C(=O)CCl [compound 10]; test: as above; conditions: THP-1, incubation time: 4 h

UniProt P49748, sequence (P49748 whole entry, looked up): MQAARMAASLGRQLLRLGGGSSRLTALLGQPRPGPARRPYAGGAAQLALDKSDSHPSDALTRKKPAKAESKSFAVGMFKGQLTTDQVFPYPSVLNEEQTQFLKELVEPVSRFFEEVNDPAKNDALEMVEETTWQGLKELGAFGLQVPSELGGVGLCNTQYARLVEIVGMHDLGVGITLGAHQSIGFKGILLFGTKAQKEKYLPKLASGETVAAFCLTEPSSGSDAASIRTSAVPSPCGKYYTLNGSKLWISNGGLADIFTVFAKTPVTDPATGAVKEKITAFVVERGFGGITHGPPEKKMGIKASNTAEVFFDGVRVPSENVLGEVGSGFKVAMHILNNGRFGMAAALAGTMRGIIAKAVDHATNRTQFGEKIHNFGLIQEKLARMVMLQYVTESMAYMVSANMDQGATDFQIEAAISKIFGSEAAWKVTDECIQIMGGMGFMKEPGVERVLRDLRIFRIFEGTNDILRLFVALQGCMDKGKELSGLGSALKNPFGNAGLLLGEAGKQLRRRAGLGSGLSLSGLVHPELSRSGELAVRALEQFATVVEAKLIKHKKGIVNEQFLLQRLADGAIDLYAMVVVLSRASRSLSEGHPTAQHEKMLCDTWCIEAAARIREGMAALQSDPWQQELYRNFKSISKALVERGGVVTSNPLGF
UniProt P16219, sequence (P16219 whole entry, looked up): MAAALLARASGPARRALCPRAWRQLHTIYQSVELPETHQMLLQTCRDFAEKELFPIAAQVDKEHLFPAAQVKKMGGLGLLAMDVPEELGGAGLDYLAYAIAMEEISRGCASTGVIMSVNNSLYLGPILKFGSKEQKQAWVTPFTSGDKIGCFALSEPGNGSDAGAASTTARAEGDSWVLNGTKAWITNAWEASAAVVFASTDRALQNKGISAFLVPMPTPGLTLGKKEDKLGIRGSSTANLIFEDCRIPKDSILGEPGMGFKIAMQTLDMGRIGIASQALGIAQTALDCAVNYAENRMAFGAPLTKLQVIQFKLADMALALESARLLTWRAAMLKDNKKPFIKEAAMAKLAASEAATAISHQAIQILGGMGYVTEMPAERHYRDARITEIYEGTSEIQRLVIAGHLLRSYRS
UniProt Q9NRG9, sequence (Q9NRG9 whole entry, looked up): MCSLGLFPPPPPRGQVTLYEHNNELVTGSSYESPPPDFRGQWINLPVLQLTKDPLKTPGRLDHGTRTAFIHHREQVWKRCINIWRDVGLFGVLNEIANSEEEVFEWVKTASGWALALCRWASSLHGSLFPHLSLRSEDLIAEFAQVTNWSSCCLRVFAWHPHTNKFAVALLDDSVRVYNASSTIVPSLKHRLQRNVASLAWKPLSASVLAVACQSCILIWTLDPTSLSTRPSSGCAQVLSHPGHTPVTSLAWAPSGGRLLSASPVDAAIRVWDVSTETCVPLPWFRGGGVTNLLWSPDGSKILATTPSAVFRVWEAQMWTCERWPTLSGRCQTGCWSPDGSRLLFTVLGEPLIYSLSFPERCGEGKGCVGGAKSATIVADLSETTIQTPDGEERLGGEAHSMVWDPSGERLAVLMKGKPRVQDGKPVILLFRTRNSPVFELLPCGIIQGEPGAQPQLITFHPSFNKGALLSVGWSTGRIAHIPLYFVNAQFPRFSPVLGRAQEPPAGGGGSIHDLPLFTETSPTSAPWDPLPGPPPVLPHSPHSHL
UniProt Q9ULM3, sequence (Q9ULM3 whole entry, looked up): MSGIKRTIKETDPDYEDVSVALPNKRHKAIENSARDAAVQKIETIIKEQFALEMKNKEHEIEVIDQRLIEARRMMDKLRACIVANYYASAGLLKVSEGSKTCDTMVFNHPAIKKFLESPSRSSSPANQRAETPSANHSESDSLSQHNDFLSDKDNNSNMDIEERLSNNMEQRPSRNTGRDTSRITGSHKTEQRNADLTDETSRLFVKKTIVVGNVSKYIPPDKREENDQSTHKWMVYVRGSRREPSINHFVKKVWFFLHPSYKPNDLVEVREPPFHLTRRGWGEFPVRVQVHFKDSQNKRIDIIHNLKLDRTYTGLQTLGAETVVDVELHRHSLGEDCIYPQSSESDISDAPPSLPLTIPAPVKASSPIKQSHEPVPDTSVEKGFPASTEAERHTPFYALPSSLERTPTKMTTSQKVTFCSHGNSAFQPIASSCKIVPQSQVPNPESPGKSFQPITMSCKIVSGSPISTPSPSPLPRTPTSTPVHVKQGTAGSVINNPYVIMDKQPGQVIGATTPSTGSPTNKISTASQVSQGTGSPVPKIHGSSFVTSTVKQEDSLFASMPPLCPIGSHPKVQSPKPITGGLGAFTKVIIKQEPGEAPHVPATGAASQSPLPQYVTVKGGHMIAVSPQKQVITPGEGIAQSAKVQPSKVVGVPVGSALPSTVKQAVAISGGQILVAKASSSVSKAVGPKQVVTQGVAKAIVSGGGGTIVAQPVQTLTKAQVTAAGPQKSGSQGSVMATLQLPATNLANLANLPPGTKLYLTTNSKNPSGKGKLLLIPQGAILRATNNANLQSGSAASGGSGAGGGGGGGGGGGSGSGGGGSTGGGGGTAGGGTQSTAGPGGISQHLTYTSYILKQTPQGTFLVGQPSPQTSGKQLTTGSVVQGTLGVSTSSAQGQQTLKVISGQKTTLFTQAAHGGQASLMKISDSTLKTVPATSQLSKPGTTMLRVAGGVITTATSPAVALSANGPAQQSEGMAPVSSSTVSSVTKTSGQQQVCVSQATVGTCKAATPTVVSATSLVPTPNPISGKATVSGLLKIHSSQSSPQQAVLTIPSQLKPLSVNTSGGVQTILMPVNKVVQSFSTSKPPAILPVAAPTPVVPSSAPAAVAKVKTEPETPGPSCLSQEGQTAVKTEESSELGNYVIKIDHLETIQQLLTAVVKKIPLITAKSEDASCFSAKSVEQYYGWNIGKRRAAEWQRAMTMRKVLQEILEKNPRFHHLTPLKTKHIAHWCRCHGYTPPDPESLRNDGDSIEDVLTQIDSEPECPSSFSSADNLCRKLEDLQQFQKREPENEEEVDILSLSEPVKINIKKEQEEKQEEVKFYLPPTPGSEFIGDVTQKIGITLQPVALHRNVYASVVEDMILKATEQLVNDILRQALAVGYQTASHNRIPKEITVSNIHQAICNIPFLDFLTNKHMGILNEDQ
UniProt P55263, sequence (P55263 whole entry, looked up): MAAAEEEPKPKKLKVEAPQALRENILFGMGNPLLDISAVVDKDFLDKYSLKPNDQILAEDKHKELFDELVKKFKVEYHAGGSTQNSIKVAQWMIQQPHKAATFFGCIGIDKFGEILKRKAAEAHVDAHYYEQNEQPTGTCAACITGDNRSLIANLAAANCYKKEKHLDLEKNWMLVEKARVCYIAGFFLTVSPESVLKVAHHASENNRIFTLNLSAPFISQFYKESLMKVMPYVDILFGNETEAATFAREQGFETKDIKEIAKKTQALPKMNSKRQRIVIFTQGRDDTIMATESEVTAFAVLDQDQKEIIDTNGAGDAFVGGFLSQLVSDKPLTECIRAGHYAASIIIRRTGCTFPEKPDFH
UniProt Q15649, sequence (Q15649 whole entry, looked up): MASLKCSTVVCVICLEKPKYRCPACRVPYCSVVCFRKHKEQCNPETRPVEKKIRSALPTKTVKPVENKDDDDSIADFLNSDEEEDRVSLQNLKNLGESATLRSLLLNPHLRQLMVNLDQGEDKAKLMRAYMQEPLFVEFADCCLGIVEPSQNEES
UniProt Q9Y2Z4, sequence (Q9Y2Z4 whole entry, looked up): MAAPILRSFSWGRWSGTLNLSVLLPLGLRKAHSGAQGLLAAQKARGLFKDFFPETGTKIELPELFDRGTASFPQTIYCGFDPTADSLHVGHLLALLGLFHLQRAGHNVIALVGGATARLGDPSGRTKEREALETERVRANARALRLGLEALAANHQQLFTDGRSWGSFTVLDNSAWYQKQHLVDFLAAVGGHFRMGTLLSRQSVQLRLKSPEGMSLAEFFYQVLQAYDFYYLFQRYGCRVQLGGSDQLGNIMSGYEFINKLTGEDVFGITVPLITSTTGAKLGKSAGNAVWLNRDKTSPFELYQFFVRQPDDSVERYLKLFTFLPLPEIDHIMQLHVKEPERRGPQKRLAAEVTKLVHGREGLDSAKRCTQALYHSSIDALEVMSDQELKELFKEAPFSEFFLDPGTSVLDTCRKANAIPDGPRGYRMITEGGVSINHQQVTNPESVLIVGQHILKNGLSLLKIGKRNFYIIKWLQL
UniProt O43707, sequence (O43707 whole entry, looked up): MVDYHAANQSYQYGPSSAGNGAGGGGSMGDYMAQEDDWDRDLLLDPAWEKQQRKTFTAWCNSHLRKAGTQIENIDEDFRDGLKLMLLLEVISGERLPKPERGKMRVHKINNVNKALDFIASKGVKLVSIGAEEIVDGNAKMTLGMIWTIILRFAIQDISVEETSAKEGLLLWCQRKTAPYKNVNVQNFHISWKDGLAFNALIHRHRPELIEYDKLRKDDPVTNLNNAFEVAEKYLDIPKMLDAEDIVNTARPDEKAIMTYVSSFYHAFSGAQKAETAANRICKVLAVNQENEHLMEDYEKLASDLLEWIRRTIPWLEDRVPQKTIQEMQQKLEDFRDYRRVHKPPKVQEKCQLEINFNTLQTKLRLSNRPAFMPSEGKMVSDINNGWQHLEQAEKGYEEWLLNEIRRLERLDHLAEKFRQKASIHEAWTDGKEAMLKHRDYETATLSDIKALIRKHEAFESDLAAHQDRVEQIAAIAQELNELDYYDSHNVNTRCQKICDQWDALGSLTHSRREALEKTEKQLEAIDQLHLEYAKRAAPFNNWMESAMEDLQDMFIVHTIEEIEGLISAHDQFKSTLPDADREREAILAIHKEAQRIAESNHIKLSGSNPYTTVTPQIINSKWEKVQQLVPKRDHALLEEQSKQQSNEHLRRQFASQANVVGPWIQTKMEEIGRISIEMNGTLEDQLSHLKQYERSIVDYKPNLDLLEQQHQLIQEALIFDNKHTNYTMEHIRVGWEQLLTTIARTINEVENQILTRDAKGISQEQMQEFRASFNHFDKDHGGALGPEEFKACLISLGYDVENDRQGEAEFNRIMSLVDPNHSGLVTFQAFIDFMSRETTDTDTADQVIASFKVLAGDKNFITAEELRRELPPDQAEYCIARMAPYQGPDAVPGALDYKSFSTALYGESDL

| Target | probe-labelled cysteine peptide fold change ([1]; 10 µM) | probe-labelled cysteine peptide fold change ([1]; 50 µM) | probe-labelled cysteine peptide fold change (compound 10; 10 µM) | probe-labelled cysteine peptide fold change (compound 10; 50 µM) |
| --- | --- | --- | --- | --- |
| ADK_P55263_160_SLIANLAAANCYKK (UniProt P55263) | -0.669 | -0.408 |  |  |
| ZNF598_Q86UK7_867_VCPTCQQVLAHGDASSHQALHAAR (UniProt Q86UK7) |  |  | 0.228 | 0.187 |
| WDR77_Q9BQA1_172_AHAAQVTCVAASPHK (UniProt Q9BQA1) |  |  | 0.0618 | 0.254 |
| XPO4_Q9C0E2_492_IAAEHCIPLLTSLLEER (UniProt Q9C0E2) |  |  | 0.012 | 0.2 |
| AAAS_Q9NRG9_335_CQTGCWSPDGSR (UniProt Q9NRG9) | 0.605 | -0.129 |  |  |
| ZNHIT3_Q15649_30_VPYCSVVCFR (UniProt Q15649) |  |  | -0.0726 | -1.11 |
| ADD2_P35612_224_CIIHLHTPATAAVSAMK (UniProt P35612) | -0.0204 | -0.168 |  |  |
| YEATS2_Q9ULM3_565_QEDSLFASMPPLCPIGSHPK (UniProt Q9ULM3) |  |  | -0.301 | -0.418 |
| ACTN4_O43707_879_RELPPDQAEYCIAR (UniProt O43707) | 0.0491 | 0.0892 |  |  |
| ZNF691_Q5VV52_260_THTGERPYECTECGR (UniProt Q5VV52) |  |  | 0.396 | 1.19 |
| ZCCHC3_Q9NUD5_385_GHAFAQCPK (UniProt Q9NUD5) |  |  | 0.0381 | -0.0115 |
| YARS2_Q9Y2Z4_413_EAPFSEFFLDPGTSVLDTCRK (UniProt Q9Y2Z4) |  |  | -0.161 | -0.368 |
| ACADS_P16219_109_GCASTGVIMSVNNSLYLGPILK (UniProt P16219) | 0.201 | 0.216 |  |  |
| ACADVL_P49748_237_TSAVPSPCGK (UniProt P49748) | -0.126 | -0.057 |  |  |
